Assay [1] has as its system XIP peptide (Xip251-270) binding. Nature of the assay: small-molecule binders of XIP peptide, primary screen, biochemical, small-molecule microarray, fluorescence 635/667 nm, 0.1 µg/mL protein (AID 1182). The following applies: fluorescent protein binding, 635 nm, higher = more signal, called active from +8 up or from −8 down.
The next assay relates to XIP peptide (Xip251-270). The assay can be described thus: small-molecule binders of XIP peptide, primary screen, biochemical, small-molecule microarray, fluorescence 635/667 nm, 0.5 µg/mL protein (AID 1183). The following applies: small-molecule microarray binding, fluorescence 635 nm; higher = more signal.
The nature of assay [2]: Plasmodium falciparum growth inhibition, primary screen, strain 3D7, DAPI fluorescence, 100 nL (AID 1184).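 Note: parasites grown inside human red blood cells in medium with human serum.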 The following applies: P. falciparum 3D7 growth, 3 d, higher = more signal.
Assay [3] addresses Homeobox protein Hox-A13 (Mus musculus) (UniProt Q62424). Nature of the assay: inhibitors of HoxA13-DNA binding, primary screen, biochemical, fluorescence polarization, labeled oligonucleotide (AID 1185). The note with it: 15 min, higher = more signal, called active from +8 up or from −8 down. (In general: In fluorescence polarisation assays a small probe gives low polarisation when free and higher when bound to something large.)

Assay [4] is described as follows: inhibitors of hydroxyurea-induced Chk1 phosphorylation, primary screen, imaging, HeLa, phospho-Chk1 antibody, percent positive cells (AID 1186). The following applies: hydroxyurea-induced phospho-Chk1 immunofluorescence imaging, higher = more signal.
Assay [5] is described as follows: inhibitors of hydroxyurea-induced Chk1 phosphorylation, primary screen, imaging, HeLa, phospho-Chk1 nuclear intensity (AID 1187). The following applies: hydroxyurea-induced phospho-Chk1 immunofluorescence imaging, higher = more signal.

The source made the active and inactive calls. Unless noted, the rule behind the calls is not given here.

Homeobox protein Hox-A13 (Mus musculus), sequence (Q62424 whole entry, looked up): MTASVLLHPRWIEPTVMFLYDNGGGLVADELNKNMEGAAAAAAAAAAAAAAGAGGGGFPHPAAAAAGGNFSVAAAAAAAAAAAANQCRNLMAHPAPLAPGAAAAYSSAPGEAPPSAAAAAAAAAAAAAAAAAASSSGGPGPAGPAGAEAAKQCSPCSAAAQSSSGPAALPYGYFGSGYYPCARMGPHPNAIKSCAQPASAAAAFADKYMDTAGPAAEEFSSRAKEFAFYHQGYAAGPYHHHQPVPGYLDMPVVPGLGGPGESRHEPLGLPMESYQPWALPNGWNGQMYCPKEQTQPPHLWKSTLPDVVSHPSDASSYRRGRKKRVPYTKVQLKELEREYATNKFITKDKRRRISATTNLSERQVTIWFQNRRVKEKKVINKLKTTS

Turning to `CN(C)CCCCCCNC(=O)[C@H]1C[C@H]2C(=O)N[C@@H](CCCCN)C(=O)N2[C@H]1c1cccc(OCCO)c1`, the values for the composite z-score (in assay [1]; with XIP peptide (Xip251-270)) were 0.867 (inactive) and 0.727, respectively. Also, the z-score in assay [2] was 1.05; in assay [3] it was -2.01 (inactive); in assay [4], -0.198 (inactive); in assay [5], -0.0886 (inactive).

Regarding `COc1ccc(C#Cc2ccc3c(c2)[C@]2(C(=O)N3)[C@H](C(=O)Nc3nc4ccccc4s3)[C@H]3C(=O)O[C@H](c4ccccc4)[C@H](c4ccccc4)N3[C@@H]2c2ccc(O)cc2)cc1`, the results for the composite z-score (in assay [1]; in the assay with XIP peptide (Xip251-270)) were 0.0642 (inactive) and 0.73, respectively. Besides, the z-score in assay [2] was -0.435; in assay [3], -0.717 (inactive); in assay [4] it was -0.0599 (inactive); in assay [5], -0.17 (inactive).

For `COCCOC(=O)N1C(=O)[C@@]2(c3cc(C#CCC(C(=O)OC)C(=O)OC)ccc31)[C@H](c1ccccc1OCCO)N1[C@H](c3ccccc3)[C@H](c3ccccc3)OC(=O)[C@H]1[C@@H]2C(=O)NC[C@H](O)c1ccccc1`, the composite z-score in assay [1] is 1.42 (inactive); with XIP peptide (Xip251-270) it was 0.705. Further, the z-score is -2.31 in assay [2], -1.77 (inactive) in assay [3], -0.0638 (inactive) in assay [4] and -0.19 (inactive) in assay [5].

For `CC(C)C(O)C1C=CC2C(=O)N(c3ccccc3)C(=O)C2N1Nc1ccc([N+](=O)[O-])cc1` (configuration not stated), the results for the composite z-score (in assay [1]; in the assay on XIP peptide (Xip251-270)) were -0.354 (inactive) and -0.266, respectively. Besides, the z-score in assay [2] is 0.935; in assay [3] it was -3.78 (inactive); in assay [4] it was 0.659 (inactive); in assay [5] it was -0.404 (inactive).

Take `CC(C)N1C(=O)C[C@@](C(=O)NCC(F)(F)F)(c2ccc([N+](=O)[O-])cc2)[C@H]1c1ccc(CO)cc1`: the composite z-score was 0.0334 (inactive) in assay [1] and 0.202 in the assay with XIP peptide (Xip251-270). For the same compound, the z-score in assay [2] is -1.38; in assay [3], -2.67 (inactive); in assay [4] it was -0.317 (inactive); in assay [5], -0.273 (inactive).

As for `O=C1[C@@]23C=C(Br)[C@H](C[C@@H]2CCOC3)[C@@]12CO2`, the composite z-score is 0.792 (inactive) in assay [1] and -0.377 in the assay with XIP peptide (Xip251-270). Further, the z-score is 1.37 in assay [2], 0.0303 (inactive) in assay [3], -0.259 (inactive) in assay [4] and -0.561 (inactive) in assay [5].

Turning to `COc1ccc(CCNC(=O)[C@@H]2c3ccccc3C(=O)N(Cc3ccccc3Cl)[C@H]2c2ccc(CO)cc2)cc1`, the composite z-score is 0.187 (inactive) in assay [1] and 0.431 with XIP peptide (Xip251-270). Also, the z-score in assay [2] is 0.263; in assay [3], -3.28 (inactive); in assay [4] it was 0.139 (inactive); in assay [5], 0.595 (inactive).

For the compound `O=C(NCCN1CCOCC1)[C@@H]1c2ccccc2C(=O)N(C2CCCCC2)[C@H]1c1ccc(CO)cc1`, the composite z-score in assay [1] was -0.403 (inactive); with XIP peptide (Xip251-270), 0.0759. Besides, the z-score in assay [2] was -1.23; in assay [3] it was -4.02 (inactive); in assay [4], -0.389 (inactive); in assay [5], -0.611 (inactive).

Regarding `COc1cc2c(cc1OC)CN(C(=O)[C@H]1[C@@H]3C(=O)O[C@@H](c4ccccc4)[C@@H](c4ccccc4)N3[C@@H](c3ccc(O)cc3)[C@]13C(=O)Nc1ccc(C#CCCO)cc13)CC2`, the composite z-score in assay [1] was 0.22 (inactive); in the assay on XIP peptide (Xip251-270), 0.798. In addition, the z-score in assay [2] is -1.56; in assay [3], -3.49 (inactive); in assay [4], 0.113 (inactive); in assay [5], 0.393 (inactive).

Take `Oc1ccc2cc[n+](Cc3sc4ccccc4c3Cl)cc2c1`: the results for the composite z-score (in assay [1]; with XIP peptide (Xip251-270)) were 0.558 (inactive) and 0.904, respectively. Also, the z-score in assay [2] was -1.11; in assay [3] it was -4.76 (inactive); in assay [4] it was -0.0224 (inactive); in assay [5], -0.106 (inactive).

`C=C(C(=O)CC[C@@H](OC(=O)c1cccnc1)c1ccccc1OCCO)C(C)C`: the composite z-score in assay [1] was 0.79 (inactive); in the assay on XIP peptide (Xip251-270), 0.209. The z-score in assay [2] was -2.27; in assay [3], -3.56 (inactive); in assay [4], 0.434 (inactive); in assay [5] it was 0.993 (inactive).

For the compound `O=C1N(Cc2ccccc2)c2ccccc2[C@@H]2OC(c3ccc(OCCCO)cc3)=N[C@]12CCS(=O)(=O)c1ccccc1`, the composite z-score in assay [1] is 0.7 (inactive); in the assay with XIP peptide (Xip251-270), 0.677. The z-score was -2.13 in assay [2], 1.28 (inactive) in assay [3], -0.413 (inactive) in assay [4] and -0.77 (inactive) in assay [5].

In the case of `NC(=O)NCC#Cc1ccc2c(c1)[C@]1(C(=O)N2)[C@H](C(=O)Nc2nc3ccccc3s2)[C@H]2C(=O)O[C@H](c3ccccc3)[C@H](c3ccccc3)N2[C@@H]1c1ccccc1OCCO`, the composite z-score in assay [1] is 0.478 (inactive); with XIP peptide (Xip251-270) it was 0.606. In addition, the z-score was -1.74 in assay [2], 2.54 (inactive) in assay [3], 0.302 (inactive) in assay [4] and 0.603 (inactive) in assay [5].

Turning to `CC(C)OC(=O)C=C1C[C@@H](c2ccccn2)O[C@@H](c2ccccn2)O1`, the composite z-score in assay [1] was 1.4 (inactive); with XIP peptide (Xip251-270), -0.0957. Also, the z-score is -0.929 in assay [2], -5.67 (inactive) in assay [3], 0.367 (inactive) in assay [4] and 0.129 (inactive) in assay [5].

`O=C(OCc1ccccc1)C1=CCC2c3[nH]c4ccccc4c3C(=O)C1N2S(=O)(=O)c1ccccc1[N+](=O)[O-]` (configuration not stated): the composite z-score in assay [1] is -0.0884 (inactive); in the assay with XIP peptide (Xip251-270) it was -0.0191. Besides, the z-score in assay [2] is -1.07; in assay [3], -1.47 (inactive); in assay [4], -0.824 (inactive); in assay [5] it was -1.44 (inactive).

`COCCOC(=O)N1C(=O)[C@@]2(c3cc(C#CCNC(N)=O)ccc31)[C@H](C(=O)Nc1nc3ccccc3s1)[C@H]1C(=O)O[C@H](c3ccccc3)[C@H](c3ccccc3)N1[C@@H]2c1ccc(OCCO)cc1`: the composite z-score was 0.113 (inactive) in assay [1] and -0.221 in the assay with XIP peptide (Xip251-270). The z-score is 0.764 in assay [2], 0.886 (inactive) in assay [3], -0.0719 (inactive) in assay [4] and -0.0419 (inactive) in assay [5].

Consider `COCCOC(=O)N1C(=O)[C@@]2(c3ccccc31)[C@H](C(=O)N1CCc3cc(OC)c(OC)cc3C1)[C@H]1C(=O)O[C@H](c3ccccc3)[C@H](c3ccccc3)N1[C@@H]2c1ccc(OCCO)cc1`, for which the results for the composite z-score (in assay [1]; in the assay on XIP peptide (Xip251-270)) were 2.52 (inactive) and 0.8, respectively. Moreover, the z-score in assay [2] was -2.33; in assay [3], 1.9 (inactive); in assay [4], 0.111 (inactive); in assay [5], 0.55 (inactive).

The record behind these values is PubChem BioAssay.
